Source: PubChem BioAssay
Abs 340nm: compound absorbs light at 340 nm. compound absorbance at 340 nm, fold over control. fold change at 10 µM. 65,000 tested, under 10 active;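 active means at 10 µM dose, initial 340 nm absorbance at least 2 fold that of control wells; inactive means change under 2 fold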;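 further: initial absorbance extrapolated from kinetic A340 decline of NADH oxidation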
NADH enzymes: blocks coupling enzymes of NAD/NADH assays | IC50, µM (titrated, usually from 10 µM), inactives show at the highest dose inhibition | actives 0.02% (n = 65,000) | coupled PK/LDH NADH assays, four targets;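 active means single-dose screening hits from any of four coupled enzyme assays that gave an IC50 when retested across doses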;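 further: the DPM-DC format reads NADH fluorescence rather than 340 nm absorbance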
DPM-DC inhibit: blocks S. pneumoniae diphosphomevalonate decarboxylase; purified DPM-DC, PK/LDH coupled NADH fluorescence; calls only at 10 µM; actives 0.49% (n = 65,000); AID 556;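 active means the 320 compounds with the highest percent inhibition in the single-dose primary screen, excluding strongly autofluorescent ones, cut at about 32% in these data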;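 further: kinetic rate of NADH fluorescence loss reporting ADP formed by the decarboxylase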
Spn PMK inh: S. pneumoniae PMK inhibition | purified PMK, PK/LDH-coupled NADH absorbance 340 nm | actives 0.49% (n = 65,000) | AID 539 | inhibition, % at 10 µM;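 active means top-ranked compounds by inhibition in the single 10 µM screen, taking a fixed number of the strongest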;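 further: 0% = full reaction with DMSO carrier and 100% = background rate without enzyme reaction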
Autofluor 339: intrinsic fluorescence of library compounds, ex339/em460 – biochemical, MLSMR library, data from DPM-DC assay, artefact control, profiling panel; compound autofluorescence, ex339/em460 nm, NADH buffer; hits give high values; 1 = no-compound wells, NADH background; fluorescence fold increase at 10 µM; actives 5.5% (n = 65,000); AID 709;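 active means at 10 µM, mean starting fluorescence two-fold or more over control wells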;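 further: signal is the first read of a kinetic run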
Spn MK inh: blocks S. pneumoniae mevalonate kinase | inhibition, % at 10 µM | actives 0.48% (n = 65,000) | purified MK, PK/LDH-coupled NADH absorbance 340 nm;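 active means ranked among the strongest by inhibition in the single 10 µM screen, a fixed top-ranked set picked for dose follow-up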
Active calls of the source: *. Compounds with a hit are over-represented: about 6.5% of the library has one in this group of screens.

Results for CCOC(=O)c1sc2nc(N3CCOCC3)c3c(c2c1N)CCN(C)C3 ?
Abs 340nm: 1.24; NADH enzymes: 0.0%; Spn PMK inh: 0.0; Autofluor 339: 3.74*; Spn MK inh: 0.0

How did CCOc1ccc(Nc2oc(-c3cccs3)nc2C#N)cc1 do in these assays?
Abs 340nm: 1.15; NADH enzymes: 2.0%; Spn PMK inh: 0.0; Autofluor 339: 3.04*; Spn MK inh: 3.0

What do the screens show for `CCN1C(=O)/C(=C2/Sc3ccc(OC)cc3N2C)SC1=Nc1ccc(C(C)=O)cc1`?
Abs 340nm: 1.05; NADH enzymes: 11.0%; DPM-DC inhibit: inactive; Spn PMK inh: 25.0*; Autofluor 339: 1.12; Spn MK inh: 1.0

What do the screens show for `COC(=O)c1c(NC(=O)c2nn(C)cc2Cl)sc2c1CCCC2`?
Abs 340nm: 1.04; NADH enzymes: 4.0%; Spn PMK inh: 7.0; Autofluor 339: 2.36*; Spn MK inh: 0.0

How did O=C(CCn1c(=S)[nH]c2cc3c(cc2c1=O)OCO3)N1CCN(C2CCCCC2)CC1 do in these assays?
Abs 340nm: 1; NADH enzymes: 2.0%; DPM-DC inhibit: inactive; Spn PMK inh: 14.0; Autofluor 339: 1.02; Spn MK inh: 0.0

Results for Cc1ccc(-n2nc(C(=O)N3CCN(C)CC3)c3c4ccccc4n(C)c3c2=O)cc1 ?
Abs 340nm: 0.99; NADH enzymes: 4.0%; DPM-DC inhibit: inactive; Spn PMK inh: 10.0; Autofluor 339: 1.23; Spn MK inh: 2.0

Results for COc1cc(-c2nnc(-c3ccco3)o2)ccc1OCc1ccccc1 ?
Abs 340nm: 1.06; NADH enzymes: 11.0%; Spn PMK inh: 10.0; Autofluor 339: 3.56*; Spn MK inh: 11.0

How did COc1cccc(NC(=O)N2CCN(Cc3nc4ccccc4c(=O)[nH]3)CC2)c1 do in these assays?
Abs 340nm: 1.01; NADH enzymes: 3.0%; DPM-DC inhibit: inactive; Spn PMK inh: 3.0; Autofluor 339: 1.03; Spn MK inh: 5.0

What do the screens show for `CCOc1ccccc1C1C(C(=O)Nc2ccccc2OC)=C(C)Nc2nnnn21` (stereo not drawn)?
Abs 340nm: 1.02; NADH enzymes: 4.0%; DPM-DC inhibit: inactive; Spn PMK inh: 13.0; Autofluor 339: 1.14; Spn MK inh: 0.0

Results for COc1ccc(-c2ccc(-c3noc(-c4ccccc4OC)n3)c(OC)n2)cc1 ?
Abs 340nm: 1.06; NADH enzymes: 1.0%; Spn PMK inh: 4.0; Autofluor 339: 2.95*; Spn MK inh: 7.0

What do the screens show for `c1ccc2c(c1)OCC(c1nnc3sc(-c4ccc5c(c4)OCO5)nn13)O2` (stereo not drawn)?
Abs 340nm: 1.04; NADH enzymes: 6.0%; DPM-DC inhibit: inactive; Spn PMK inh: 10.0; Autofluor 339: 2.57*; Spn MK inh: 0.0

Results for COc1ccc(C2C3=C(CCCC3=O)Nc3nc4ccccc4n32)c(OC)c1OC (stereo not drawn) ?
Abs 340nm: 1.08; NADH enzymes: 4.0%; Spn PMK inh: 8.0; Autofluor 339: 5.08*; Spn MK inh: 0.0

How did Cc1cc(=O)oc2cc(OC(C)C(=O)N3CCCc4ccccc43)ccc12 (stereo not drawn) do in these assays?
Abs 340nm: 1.15; NADH enzymes: 2.0%; DPM-DC inhibit: inactive; Spn PMK inh: 0.0; Autofluor 339: 1.72; Spn MK inh: 0.0

What do the screens show for `COc1ccccc1OCC(=O)Nc1cccc(-c2nc3ccccc3o2)c1`?
Abs 340nm: 0.99; NADH enzymes: 12.0%; DPM-DC inhibit: inactive; Spn PMK inh: 3.0; Autofluor 339: 1.03; Spn MK inh: 6.0

How did CCN(CC)CCNC(=O)c1ccccc1N do in these assays?
Abs 340nm: 1.01; NADH enzymes: 3.0%; Spn PMK inh: 5.0; Autofluor 339: 2.31*; Spn MK inh: 0.0

What do the screens show for `CCN(CC)c1ccc2c(c1)oc(=O)c1c(Cl)cc(=O)oc12`?
Abs 340nm: 1.05; NADH enzymes: 9.0%; DPM-DC inhibit: inactive; Spn PMK inh: 1.0; Autofluor 339: 1.74; Spn MK inh: 8.0

Results for O=C(Nn1c(=S)[nH]c2ccccc2c1=O)c1ccncc1 ?
Abs 340nm: 1.08; NADH enzymes: 0.0%; DPM-DC inhibit: inactive; Spn PMK inh: 0.0; Autofluor 339: 1.08; Spn MK inh: 0.0

What do the screens show for `COc1ccc2nc(C)cc(C(=O)O)c2c1`?
Abs 340nm: 1.01; NADH enzymes: 4.0%; Spn PMK inh: 4.0; Autofluor 339: 3.79*; Spn MK inh: 3.0

Results for O=C(CSc1nc2ccccc2[nH]1)N1CCCCC1 ?
Abs 340nm: 1.01; NADH enzymes: 2.0%; DPM-DC inhibit: inactive; Spn PMK inh: 6.0; Autofluor 339: 1.04; Spn MK inh: 6.0

Results for O=c1c(-c2ccc3c(c2)OCCO3)coc2c(CN3CCOCC3)c(O)ccc12 ?
Abs 340nm: 1.08; NADH enzymes: 7.0%; Spn PMK inh: 2.0; Autofluor 339: 3.79*; Spn MK inh: 11.0

What do the screens show for `CCOC(=O)C1=C(C)NC(=O)NC1c1cc(Br)c(O)c(OC)c1` (stereo not drawn)?
Abs 340nm: 1.03; NADH enzymes: 13.0%; DPM-DC inhibit: inactive; Spn PMK inh: 8.0; Autofluor 339: 0.78; Spn MK inh: 10.0

What do the screens show for `Cc1cc(C)c(S(=O)(=O)NCc2cn3c(C)csc3n2)c(C)c1`?
Abs 340nm: 0.99; NADH enzymes: 3.0%; DPM-DC inhibit: inactive; Spn PMK inh: 6.0; Autofluor 339: 1.12; Spn MK inh: 4.0

How did CCOC(=O)C1=C(C)N(C)C(C)=C(C(=O)OCC)C1c1ccncc1 do in these assays?
Abs 340nm: 1.07; NADH enzymes: 3.0%; DPM-DC inhibit: inactive; Spn PMK inh: 1.0; Autofluor 339: 1.12; Spn MK inh: 8.0

Results for O=C(OCC(=O)N1CCN(C(=O)c2ccco2)CC1)c1cc(-c2ccccc2)nc2ccccc12 ?
Abs 340nm: 1.01; NADH enzymes: 5.0%; DPM-DC inhibit: inactive; Spn PMK inh: 10.0; Autofluor 339: 1.6; Spn MK inh: 1.0

What do the screens show for `CCOC(=O)c1cn(CC)c2cc(N3CCCCC3)c(F)cc2c1=O`?
Abs 340nm: 1.1; NADH enzymes: 13.0%; DPM-DC inhibit: inactive; Spn PMK inh: 16.0; Autofluor 339: 1.98; Spn MK inh: 4.0

What do the screens show for `CC1(C(=O)NC2CCCCCCC2)CCC(=O)N1Cc1ccco1` (stereo not drawn)?
Abs 340nm: 1; NADH enzymes: 11.0%; DPM-DC inhibit: inactive; Spn PMK inh: 31.0*; Autofluor 339: 1.04; Spn MK inh: 2.0

How did CC(C)CNC(=O)c1cccc(NC(=O)c2ccc(NC(=O)c3ccco3)cc2)c1 do in these assays?
Abs 340nm: 1.04; NADH enzymes: 2.0%; DPM-DC inhibit: inactive; Spn PMK inh: 0.0; Autofluor 339: 1.15; Spn MK inh: 6.0

What do the screens show for `CCC(=O)Nc1ccc2oc(-c3cccc(C)c3)nc2c1`?
Abs 340nm: 1.07; NADH enzymes: 0.0%; Spn PMK inh: 0.0; Autofluor 339: 2.33*; Spn MK inh: 0.0

How did CCc1ccccc1NC(=O)c1cnc2scc(C)n2c1=O do in these assays?
Abs 340nm: 1.2; NADH enzymes: 5.0%; DPM-DC inhibit: inactive; Spn PMK inh: 9.0; Autofluor 339: 1.05; Spn MK inh: 1.0
